# Assay results: PubChem BioAssay (NCATS)
# Results filed as inconclusive are left out. Calls of active or inactive are those of the source. Unless noted, the call rests on the fitted dose curve; in most records, active means well fitted curve in either direction with a large enough effect (not every such curve was filed as active); inconclusive means small, poorly fitted or top-dose-only effect, or another doubt; inactive means flat fitted curve, though single readings scatter.
# Assays:
# [1] = target: Lysosomal acid glucosylceramidase (Homo sapiens) (UniProt P04062); test: Glucocerebrosidase-p2 (AID 348; in the data active means potency below about 10 µM; further: potency means the concentration at half of the fitted maximal effect); settings: purified GBA, blue fluorogenic substrate, 40 min
# In short: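 Compounds titrated from 0.6 nM upwards against 0.2 nM enzyme in pH 5.9 citric acid/KH2PO4, taurocholate, tween-20; blue fluorogenic substrate 80 uM, 40 min room temperature, stopped and read Ex 365/Em 440 for AC50.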
# [2] = AP1 Signaling Pathway (AID 357); settings: ME-180 AP-1-bla reporter, EGF-induced, beta-lactamase ratio, 5 h; at 7.69 µM (top of the series) unless noted;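 further: ME-180 reporter cells stimulated with EGF at its EC50 level; on the % scale 0 is the no-effect control and ±100 the full control effect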
# In short: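 First, ME-180 AP-1-bla cells were cultured overnight at 37 °C in low-serum Opti-MEM. Next, titrated compounds with EC50 EGF were incubated 5 hours. Finally, CCF4 was added for 2.5 hours and the 460/530 nm ratio recorded.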
# [3] = target: Cytochrome P450 1A2 (Homo sapiens) (UniProt P05177); test: p450-cyp1a2 (AID 410; calls by dose curve; further: potency means the concentration at half of the fitted maximal effect;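 on activity change, negative = inhibition: -100% = full effect of reference inhibitor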); settings: recombinant CYP1A2, luciferin-ME demethylation, luminescence; series mostly up to 57 µM
# In short: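 Luminescent readout of luciferin formed from Luciferin-ME by human CYP1A2; data normalized against complete inhibition by 57 uM furafylline. Enzyme 20nM, substrate 100uM at Km, 100mM KPO4 buffer, 60 min reaction at room temperature.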
# [4] = NFAT Signaling Pathway (AID 444); settings: Jurkat NFAT-bla M1, carbachol, beta-lactamase ratio, 5 h; at 7.69 µM (top of the series) unless noted;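 further: carbachol stimulus at about its EC50 of 1 µM final; on the % scale 0 is the no-effect control and ±100 the full control effect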
# In short: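 Jurkat cells with NFAT-driven β-lactamase reporter and co-expressed M1 receptor, stimulated with carbachol (final 1 uM, ~EC50), compound titration, 5 h at 37 °C. CCF4 loaded 1 h at RT; 460/530 nm ratio gave %activity and AC50.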
# [5] = target: Glucocorticoid receptor (Homo sapiens) (UniProt P04150); test: GR-GFP Redistribution (AID 450;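 active means compounds whose dose series gives a full or clear partial fitted curve of increased nuclear translocation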; further: potency means the concentration at half of the fitted maximal effect); settings: U2OS GR-GFP nuclear translocation, laser cytometry, 2 h
# [6] = target: Glucocorticoid receptor (Homo sapiens) (UniProt P04150); test: GR-EFC Redistribution (AID 451; calls by dose curve; further: potency means the concentration at half of the fitted maximal effect); settings: CHO-K1 GR-EFC translocation, beta-gal luminescence, 2 h
# In short: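 CHO-K1 cells expressing nuclear EA and GR-ED fragments of b-gal; compounds titrated up to 46 uM final, 2 h at 37 C. GR nuclear translocation read as complemented b-gal luminescence after 1 h RT detection.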
# [7] = target: Mitogen-activated protein kinase 10 (Mus musculus) (UniProt Q61831); test: JNK3 AlphaScreen Assay (AID 530); settings: JNK3 lysate, c-Jun phosphorylation; series mostly up to 57.1 µM;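 further: kinase came from lysate of stimulated human HepG2 cells; signal reports phosphorylation of biotinylated GST-cJun 1-79 at Ser73 with 10 µM ATP; on the % scale 0 is the no-effect control and ±100 the full control effect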
# In short: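 Pre-activated (IL-1β/TNFα) JNK3 in HepG2 lysates phosphorylates biotin-GST-cJun(1-79), 10 uM ATP; anti-phospho-cJun(Ser73) AlphaScreen read at room temperature, pH 7.6 Tris buffer. Compounds pre-incubated 15 min as titrations.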
# [8] = target: Cytochrome P450 3A4 (Homo sapiens) (UniProt P08684); test: qHTS Assay for Activators of Cytochrome P450 3A4 (AID 885; active means well fitted curve in the direction sought with a large enough effect; an effect the other way counts as inactive or inconclusive; further: nearly all actives have a fitted effect of over 65% in size); settings: recombinant CYP3A4, Luciferin-PPXE luminescence, 60 min; series mostly up to 57.1 µM
# In short: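 Human CYP3A4 (20 nM) with Luciferin-PPXE at 25 uM (its KM) in 200 mM KPO4; 10 min compound preincubation, then NADPH regeneration and 60 min reaction at RT. Luciferin read by luminescence; normalized to 57 uM ketoconazole full inhibition.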
# [9] = qHTS Assay for Lipid Storage Modulators (AID 1519; calls by dose curve; further: potency means the concentration at half of the fitted maximal effect); settings: Drosophila S3 cells, BODIPY lipid droplet/cell ratio, laser cytometry, cells loaded with oleic acid; for activity change, negative = inhibition: at 57.5 µM (top of the series)
# In short: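 Cells seeded at 5,000 per well were treated with compounds over a concentration series and loaded with oleic acid (400 uM, as added). Lipid droplet fluorescence (488 nm excitation, 500-530 nm channel) was read by laser-scanning cytometry and normalized to 20 uM Triacsin C.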
# [10] = target: 3',5'-cyclic-AMP phosphodiesterase 4B (Homo sapiens) (UniProt Q07343); test: qHTS Assay for Inhibitors of PDE-IV (AID 607; active means well fitted activation curve with a large enough effect in the main read-out, with a control signal flat, not every such curve was filed as active; further: % of control where 0% means no effect); settings: HEK293 ACTOne CNG channel cells, membrane potential fluorescence; series mostly up to 22.9 µM
# In short: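 HEK293 ACTOne cells with CNG channel (1000/well), endogenous PDE4; membrane potential dye, compounds up to 22.9 uM final. Fluorescence Ex 535/Em 590; RO 20-1724 (100 uM final) as reference.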
# [11] = Stat Signaling Pathway (AID 446); settings: ME-180 SIE beta-lactamase reporter, IL-6 stimulated, 5 h; at 7.69 µM (top of the series) unless noted;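 further: ME-180 cervical cancer cells given 40 pM IL-6 alongside compound; SIE-controlled beta-lactamase reporter measured as 460/530 nm FRET emission ratio; on the % scale 0 is the no-effect control and ±100 the full control effect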
# In short: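 ME-180 cells carrying a SIE-driven beta-lactamase reporter are stimulated with 40 pM IL-6 for 5 h at 37C in the presence of compound. The 460/530 nm FRET substrate ratio is read after 2.5 h at RT. Data are normalised to 300 pM IL-6 and to 125 nM JAK inhibitor controls.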
# [12] = target: Cytochrome P450 2D6 (Homo sapiens) (UniProt P10635); test: qHTS Assay for Inhibitors and Substrates of Cytochrome P450 2D6 (AID 891; active means well fitted curve in the direction sought with a large enough effect; an effect the other way counts as inactive or inconclusive; further: nearly all actives have a fitted effect of over 60% in size; further: potency means the concentration at half of the fitted maximal effect); settings: recombinant CYP2D6, luciferin-ME EGE luminescence; series mostly up to 57.1 µM
# In short: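 Human CYP2D6 (5 nM) with 30 uM Luciferin-ME EGE (at Km) in 100 mM KPO4, compound preincubated 10 min, then NADPH regeneration system for 60 min at room temperature. Luciferin read by luminescence; normalized to 1.43 uM quinidine.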
# [13] = target: Ubiquitin carboxyl-terminal hydrolase 1 (Homo sapiens) (UniProt O94782); test: Inhibitors of USP1/UAF1: Pilot qHTS (AID 504865; active means well fitted curve in the direction sought with a large enough effect; an effect the other way counts as inactive or inconclusive; further: nearly all actives have a fitted effect of over 35% in size; further: potency means the concentration at half of the fitted maximal effect); settings: purified USP1/UAF1, Ub-rhodamine cleavage fluorescence; series mostly up to 54.9 µM
# In short: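 Deubiquitinase activity followed as kinetic rhodamine fluorescence release from 150 nM Ub-Rho. 1 nM USP1/UAF1 with compound, after 15 min room-temperature preincubation, in HEPES pH 7.8 buffer containing TCEP, EDTA, BSA and Tween-20.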
# [14] = measured here: cell count channel max response
# [15] = measured here: lipid channel max response
# Chain of 3',5'-cyclic-AMP phosphodiesterase 4B (Homo sapiens) (Q07343 whole entry, looked up): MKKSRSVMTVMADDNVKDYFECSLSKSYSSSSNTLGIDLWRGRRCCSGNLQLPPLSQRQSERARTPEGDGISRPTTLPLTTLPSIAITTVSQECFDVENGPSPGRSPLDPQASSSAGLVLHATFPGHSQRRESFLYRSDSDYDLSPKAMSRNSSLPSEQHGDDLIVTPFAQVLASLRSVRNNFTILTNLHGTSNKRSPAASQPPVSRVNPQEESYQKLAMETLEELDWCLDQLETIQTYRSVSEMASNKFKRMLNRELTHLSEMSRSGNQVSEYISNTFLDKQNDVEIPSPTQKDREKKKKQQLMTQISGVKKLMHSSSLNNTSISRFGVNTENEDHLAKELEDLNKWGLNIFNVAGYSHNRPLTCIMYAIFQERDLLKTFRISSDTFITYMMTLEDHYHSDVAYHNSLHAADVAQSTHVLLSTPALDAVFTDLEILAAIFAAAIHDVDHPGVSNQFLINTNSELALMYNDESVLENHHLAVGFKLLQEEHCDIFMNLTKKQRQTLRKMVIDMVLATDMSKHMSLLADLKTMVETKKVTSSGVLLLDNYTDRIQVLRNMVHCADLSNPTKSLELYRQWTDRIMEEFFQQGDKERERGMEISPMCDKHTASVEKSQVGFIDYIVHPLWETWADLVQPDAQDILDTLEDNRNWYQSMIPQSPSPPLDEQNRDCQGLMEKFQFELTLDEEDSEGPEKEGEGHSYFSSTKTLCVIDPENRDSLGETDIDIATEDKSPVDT
# Chain of Cytochrome P450 1A2 (Homo sapiens) (P05177 whole entry, looked up): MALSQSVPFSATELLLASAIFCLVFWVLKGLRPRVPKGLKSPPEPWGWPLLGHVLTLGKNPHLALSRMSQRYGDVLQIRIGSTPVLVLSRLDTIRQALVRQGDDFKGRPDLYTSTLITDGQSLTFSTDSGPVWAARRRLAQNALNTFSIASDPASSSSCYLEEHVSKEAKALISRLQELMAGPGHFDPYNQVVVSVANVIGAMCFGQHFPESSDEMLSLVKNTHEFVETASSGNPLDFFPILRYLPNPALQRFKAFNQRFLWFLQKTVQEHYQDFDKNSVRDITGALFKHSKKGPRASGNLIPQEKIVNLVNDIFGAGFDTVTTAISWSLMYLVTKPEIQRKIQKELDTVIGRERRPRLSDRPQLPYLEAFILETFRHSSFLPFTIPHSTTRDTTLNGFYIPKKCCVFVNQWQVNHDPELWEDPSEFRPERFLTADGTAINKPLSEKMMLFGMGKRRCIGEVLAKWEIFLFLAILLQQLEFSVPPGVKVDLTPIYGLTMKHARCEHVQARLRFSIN
# Chain of Cytochrome P450 2D6 (Homo sapiens) (P10635 whole entry, looked up): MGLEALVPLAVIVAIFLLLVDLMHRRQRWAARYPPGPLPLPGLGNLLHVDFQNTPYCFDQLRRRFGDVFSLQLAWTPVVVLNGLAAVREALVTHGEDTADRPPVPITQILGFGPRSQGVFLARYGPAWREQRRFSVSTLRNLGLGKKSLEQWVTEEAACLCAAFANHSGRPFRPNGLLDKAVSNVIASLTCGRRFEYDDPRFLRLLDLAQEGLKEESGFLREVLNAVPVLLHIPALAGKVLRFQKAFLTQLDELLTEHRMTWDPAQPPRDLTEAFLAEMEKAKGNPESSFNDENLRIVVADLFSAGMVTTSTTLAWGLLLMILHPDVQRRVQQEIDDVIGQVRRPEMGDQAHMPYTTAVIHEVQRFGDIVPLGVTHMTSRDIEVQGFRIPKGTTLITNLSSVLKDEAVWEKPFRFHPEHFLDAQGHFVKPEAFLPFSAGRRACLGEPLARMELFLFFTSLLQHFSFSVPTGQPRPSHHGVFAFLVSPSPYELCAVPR
# Chain of Glucocorticoid receptor (Homo sapiens) (P04150 whole entry, looked up, the tested form may be a part): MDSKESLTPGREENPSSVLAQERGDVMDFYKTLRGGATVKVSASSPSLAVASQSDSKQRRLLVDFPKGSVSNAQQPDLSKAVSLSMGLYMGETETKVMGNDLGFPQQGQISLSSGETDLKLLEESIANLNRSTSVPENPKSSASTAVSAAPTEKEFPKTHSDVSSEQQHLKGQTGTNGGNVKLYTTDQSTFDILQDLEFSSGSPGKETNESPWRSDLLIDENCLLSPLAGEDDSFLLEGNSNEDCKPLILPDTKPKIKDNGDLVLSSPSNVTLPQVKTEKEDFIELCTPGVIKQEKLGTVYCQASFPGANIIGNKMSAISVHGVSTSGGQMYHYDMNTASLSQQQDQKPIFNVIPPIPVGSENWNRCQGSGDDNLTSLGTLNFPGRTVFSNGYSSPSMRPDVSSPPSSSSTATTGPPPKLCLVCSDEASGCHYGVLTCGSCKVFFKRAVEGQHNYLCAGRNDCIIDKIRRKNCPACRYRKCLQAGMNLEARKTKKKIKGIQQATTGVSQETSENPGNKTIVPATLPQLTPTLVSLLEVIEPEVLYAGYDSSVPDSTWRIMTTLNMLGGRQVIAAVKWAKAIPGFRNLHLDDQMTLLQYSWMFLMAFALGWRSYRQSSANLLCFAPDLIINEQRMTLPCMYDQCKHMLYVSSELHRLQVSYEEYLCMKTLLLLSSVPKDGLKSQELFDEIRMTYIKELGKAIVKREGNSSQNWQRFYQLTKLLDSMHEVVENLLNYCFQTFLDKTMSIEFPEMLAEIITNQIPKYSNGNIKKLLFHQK
# Chain of Lysosomal acid glucosylceramidase (Homo sapiens) (P04062 whole entry, looked up): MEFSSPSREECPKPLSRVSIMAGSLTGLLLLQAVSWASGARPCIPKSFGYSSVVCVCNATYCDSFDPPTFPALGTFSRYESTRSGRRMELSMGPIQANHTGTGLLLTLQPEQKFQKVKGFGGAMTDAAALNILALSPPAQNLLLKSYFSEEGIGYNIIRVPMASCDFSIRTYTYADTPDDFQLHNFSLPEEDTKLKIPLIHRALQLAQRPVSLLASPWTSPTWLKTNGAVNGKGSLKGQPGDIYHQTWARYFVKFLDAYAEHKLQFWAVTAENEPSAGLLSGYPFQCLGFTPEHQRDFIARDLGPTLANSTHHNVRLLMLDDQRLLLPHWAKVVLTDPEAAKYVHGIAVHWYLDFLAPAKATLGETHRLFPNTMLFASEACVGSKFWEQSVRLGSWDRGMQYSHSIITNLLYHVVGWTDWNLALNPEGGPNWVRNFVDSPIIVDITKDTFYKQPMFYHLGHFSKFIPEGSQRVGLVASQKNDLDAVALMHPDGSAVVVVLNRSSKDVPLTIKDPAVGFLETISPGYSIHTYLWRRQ
# Chain of Cytochrome P450 3A4 (Homo sapiens) (P08684 whole entry, looked up): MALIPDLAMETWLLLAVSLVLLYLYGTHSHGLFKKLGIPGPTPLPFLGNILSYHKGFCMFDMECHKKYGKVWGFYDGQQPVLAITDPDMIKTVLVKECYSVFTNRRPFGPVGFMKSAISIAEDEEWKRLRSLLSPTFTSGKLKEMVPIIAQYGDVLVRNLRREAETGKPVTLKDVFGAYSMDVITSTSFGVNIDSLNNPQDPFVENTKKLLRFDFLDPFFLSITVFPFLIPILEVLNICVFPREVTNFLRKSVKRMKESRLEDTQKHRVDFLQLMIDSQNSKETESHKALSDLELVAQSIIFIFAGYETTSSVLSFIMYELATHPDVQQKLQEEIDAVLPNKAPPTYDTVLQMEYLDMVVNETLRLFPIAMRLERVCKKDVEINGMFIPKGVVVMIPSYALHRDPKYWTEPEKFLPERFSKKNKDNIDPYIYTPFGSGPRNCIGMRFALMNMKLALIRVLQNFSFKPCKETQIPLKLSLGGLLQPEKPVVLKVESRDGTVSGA
# Chain of Ubiquitin carboxyl-terminal hydrolase 1 (Homo sapiens) (O94782 whole entry, looked up): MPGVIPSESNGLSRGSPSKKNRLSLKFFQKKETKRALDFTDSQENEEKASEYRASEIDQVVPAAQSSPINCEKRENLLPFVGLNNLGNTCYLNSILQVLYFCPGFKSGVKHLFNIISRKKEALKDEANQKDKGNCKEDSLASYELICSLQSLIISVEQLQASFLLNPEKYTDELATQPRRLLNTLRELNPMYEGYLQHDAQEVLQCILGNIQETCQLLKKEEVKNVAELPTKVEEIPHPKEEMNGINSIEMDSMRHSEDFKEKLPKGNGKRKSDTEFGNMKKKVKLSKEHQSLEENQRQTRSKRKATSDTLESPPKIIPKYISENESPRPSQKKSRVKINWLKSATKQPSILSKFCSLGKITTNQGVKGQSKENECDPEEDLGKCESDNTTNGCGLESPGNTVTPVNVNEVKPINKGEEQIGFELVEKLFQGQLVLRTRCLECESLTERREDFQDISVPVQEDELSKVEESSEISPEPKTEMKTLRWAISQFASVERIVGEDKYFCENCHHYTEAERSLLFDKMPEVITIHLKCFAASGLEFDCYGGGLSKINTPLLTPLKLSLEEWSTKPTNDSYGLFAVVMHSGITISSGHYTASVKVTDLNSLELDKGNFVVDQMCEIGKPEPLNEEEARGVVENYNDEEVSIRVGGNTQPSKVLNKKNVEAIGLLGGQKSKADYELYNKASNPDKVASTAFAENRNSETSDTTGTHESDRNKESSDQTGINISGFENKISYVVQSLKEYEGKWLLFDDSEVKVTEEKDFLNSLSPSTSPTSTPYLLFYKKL
Compound,Potency [1],"activity change, negative = inhibition [2]",Potency [3],"activity change, negative = inhibition [4]",Potency [5],Potency [6],Potency [7],Potency [8],"activity change, negative = inhibition [9]","max response [9, 14] [%]","max response [9, 15] [%]",Potency [10],"activity, negative = inhibition [11]",Potency [12],Potency [9],Potency [13]
COc1ccc(Oc2ncc3nc(-c4cc(F)cc(F)c4)c(=O)n(C)c3n2)cc1,> 11.4 µM (inactive),18.9% (inactive),3.16 µM (active),-15.3% (inactive),> 9.22 µM (inactive),> 46 µM (inactive),inactive,inactive,-5.54% (inactive),13.4,-2.06,–,–,–,–,–
N#CCCn1c(=O)c(-c2ccc(Cl)cc2)nc2cnc(Oc3cccc(Cl)c3)nc21,> 11.4 µM (inactive),23.4% (inactive),inactive,14.7% (inactive),> 9.22 µM (inactive),> 46 µM (inactive),inactive,–,4.13% (inactive),4.81,10.2,inactive,–,–,–,–
FC(F)(F)c1cc(CN2CC[C@@]3(CCCNC3)C2)cc(C(F)(F)F)c1,> 11.4 µM (inactive),7.88% (inactive),inactive,–,–,> 46 µM (inactive),inactive,inactive,1.16% (inactive),8.55,10.6,inactive,4.03% (inactive),inactive,–,–
N#Cc1ccc(CN2CC[C@@]3(CCCN(S(=O)(=O)c4ccccc4)C3)C2)cc1,> 11.4 µM (inactive),0.616% (inactive),15.8 µM (active),–,–,> 46 µM (inactive),inactive,–,-4.95% (inactive),13.6,7.48,inactive,-5.91% (inactive),–,–,–
CS(=O)(=O)N1CCC[C@@]2(CCN(C(c3ccccc3)c3ccccc3)C2)C1,> 11.4 µM (inactive),5.41% (inactive),25.1 µM (active),-7.94% (inactive),–,> 46 µM (inactive),inactive,inactive,–,-26.7,-82.6,inactive,1.66% (inactive),3.98 µM (active),7.94 µM (active),–
Cc1noc(C)c1C(=O)N1CCC[C@@]2(CCN(Cc3cc(C(F)(F)F)cc(C(F)(F)F)c3)C2)C1,> 11.4 µM (inactive),1.15% (inactive),inactive,14.8% (inactive),–,> 46 µM (inactive),inactive,inactive,4.37% (inactive),12.5,19.6,inactive,1.36% (inactive),–,–,–
COCCn1c(=O)c(-c2ccc(F)cc2)nc2cnc(Oc3ccc(OC)cc3)nc21,> 11.4 µM (inactive),-14.8% (inactive),–,0.536% (inactive),> 9.22 µM (inactive),> 46 µM (inactive),inactive,–,-18.7% (inactive),-18.1,-27.4,inactive,-13.7% (inactive),–,–,–
Cc1ccccc1-c1cncnc1NCCN1CCOCC1,> 11.4 µM (inactive),24.4% (inactive),15.8 µM (active),–,> 46 µM (inactive),> 46 µM (inactive),inactive,–,4.31% (inactive),0.273,3.28,inactive,7.48% (inactive),–,–,–
O=S(=O)(c1ccccc1)N1CCC[C@@]2(CCN(Cc3nccs3)C2)C1,> 11.4 µM (inactive),-10.5% (inactive),15.8 µM (active),–,–,> 46 µM (inactive),inactive,inactive,0.281% (inactive),10.8,15.6,inactive,-1.53% (inactive),2.51 µM (active),–,–
N#CCCn1c(=O)cnc2cnc(N3CCNCC3)nc21,> 11.4 µM (inactive),-10.6% (inactive),12.6 µM (active),3.67% (inactive),> 9.22 µM (inactive),> 46 µM (inactive),inactive,–,4.17% (inactive),14.3,19.4,inactive,–,–,–,–
COc1ccccc1-c1nccc(NCc2cccc(C)c2)n1,> 11.4 µM (inactive),-2.08% (inactive),0.631 µM (active),-5.48% (inactive),–,> 46 µM (inactive),inactive,inactive,-4.4% (inactive),-19.8,-23.8,–,–,1.58 µM (active),–,22.4 µM (active)
Cc1cnc(CNc2ccnc(-c3ccc(N(C)C)cc3)n2)cn1,> 11.4 µM (inactive),8.41% (inactive),2.51 µM (active),-1.95% (inactive),> 46 µM (inactive),–,inactive,inactive,8.28% (inactive),-9.25,1.54,inactive,–,–,–,–
Cc1ccccc1-c1cncnc1N1CCNCC1,> 11.4 µM (inactive),-3.42% (inactive),–,10.1% (inactive),> 46 µM (inactive),> 46 µM (inactive),inactive,–,10.2% (inactive),11,18.8,inactive,1.91% (inactive),–,–,inactive
